Experimental findings from PubChem BioAssay (NCATS) are described below.

Several values for one entry are separate records, joined by “and”; a condition that tells them apart may be missing. Equal values may be shown once. Records with an inconclusive call do not appear. Entries that show only a call come without a potency. Some structures have more than one record in an assay (separate samples or runs), and their calls can disagree. Activity calls are given as the source filed them. Calls come from the whole dose curve; as a rule, active = well fitted inhibition curve with a large enough effect; inconclusive = small, poorly fitted or top-dose-only effect; inactive = no such curve, though single readings can be large or run the other way.

This test is described as follows: Primary qHTS for inhibitors of nuclear receptor binding SET domain protein 2 (NSD2) in an RCH-ACV wild type WT cells (2C) (AID 1645877). Note: nearly all actives have a fitted effect of over 70% in size. Particulars: RCH-ACV (leukaemia line) NSD2 WT (2C) viability, CellTiter-Glo, 72 h; series mostly up to 44.9 µM. From the text:
Assay Provider: Jonathan D. Licht, MD
University of Florida College of Medicine, Gainesville, FL
Mutations in epigenetic regulators are common in relapsed pediatric acute lymphoblastic leukemia (ALL). Here, we uncovered the mechanism underlying the relapse of ALL driven by an activating mutation of the NSD2 histone methyltransferase (p.E1099K). […] Correction of this mutation restored glucocorticoid sensitivity. The transcriptional response to glucocorticoids was blocked in NSD2 mutant cells due to depressed glucocorticoid receptor (GR) levels and the failure of glucocorticoids to autoactivate GR expression. […] Pre-treatment of NSD2 p.E1099K cell lines and PDX samples with PRC2 inhibitors reversed glucocorticoid resistance in vitro and in vivo.
High-throughput drug screening of isogenic RCH-ACV cell lines was performed at the National Center for Advancing Translational Science (NCATS), National Institutes of Health as previously described (1). Briefly, isogenic RCH-ACV NSD2 p.E1099K mutant (9B) and WT cells (2C) were plated at 500 cells/well in a 1536-well plate with a 72-hour incubation with compounds prior to addition of CellTiter-Glo to assess cell viability. NCATS libraries screened include: NPC, MIPE 5.0, Kinase and NPACT. To determine compound activity in the qHTS assay, the concentration-response data for each sample was plotted and modeled by a four-parameter logistic fit yielding IC50 and efficacy (maximal response) values. The area under the curve (AUC) of the dose-response curve ensures both efficacy (magnitude of cell killing) and potency (concentration that elicits cell killing) are accounted for in the analysis of activity.
1. Tobie D Lee, Olivia W Lee, Kyle R Brimacombe, Lu Chen, Rajarshi Guha, Sabrina Lusvarghi, Bethilehem G Tebase, Carleen Klumpp-Thomas, Robert W Robey, Suresh V Ambudkar, Min Shen, Michael M Gottesman, Matthew D Hall. A High-Throughput Screen of a Library of Therapeutics Identifies Cytotoxic Substrates of P-glycoprotein. Mol Pharmacol. 2019, Nov;96(5):629-640.
`NC(=O)c1ccc(-c2nc(-c3ccc4c(c3)OCCO4)c(-c3ccccn3)[nH]2)cc1`: the Potency result was “inactive”.

With `Cc1ccc(-n2nc(C(C)(C)C)cc2NC(=O)Nc2ccc(OCCN3CCOCC3)c3ccccc23)cc1`, the Potency was 21.1 µM (active).

Take `Nc1nc2[nH]cc(CCc3ccc(C(=O)N[C@@H](CCC(=O)O)C(=O)O)cc3)c2c(=O)[nH]1`: the Potency was 0.296 µM (active).

Turning to `COc1ccc(CC2=NN3C([C@@H](CCc4ccccc4)[C@@H](C)O)=NC(C)C3C(=O)N2)cc1OC` (stereo not given in full), the Potency entry was “inactive”.

As to `COc1cc(Nc2ncc3c(n2)-c2ccc(Cl)cc2C(c2c(F)cccc2OC)=NC3)ccc1C(=O)O`, the Potency is 91.6 nM (active) and 29 nM (active) and 37.2 nM (active).

On to `Oc1ccc(C2CNCCc3c2cc(O)c(O)c3Cl)cc1` (stereo not given), for which the Potency result is “inactive”.

`CCCc1nn(C)c2c(=O)[nH]c(-c3cc(S(=O)(=O)N4CCN(C)CC4)ccc3OCC)nc12`: the Potency was 10.6 µM (active) and inactive.

For the compound `O=C1CCC(N2C(=O)c3ccccc3C2=O)C(=O)N1` (stereo not given), the Potency entry was “inactive”.

With `S=C(NCc1ccc2c(c1)OCO2)N1CCN(c2ncnc3c2oc2ccccc23)CC1`, the Potency was 8.17 µM (active).

As to `CCn1c(-c2nonc2N)nc2c(C#CC(C)(C)O)ncc(OC[C@H]3CCCNC3)c21`, the Potency is 1.18 µM (active).

Regarding `CCN(CC)CCCC(C)Nc1ccnc2cc(Cl)ccc12` (stereo not given), the Potency result is “inactive”.

On to `CS(=O)(=O)Oc1ccc2c(NC(N)=O)c(C(=O)c3ccc(Cl)cc3Cl)oc2c1`, for which the Potency entry was “inactive”.

`Cc1cc([C@@H](C)Nc2ccccc2C(=O)O)c2nc(N3CCOCC3)cc(=O)n2c1`: the Potency is 2.51 µM (active) and 1.66 µM (active).

For the compound `COc1cc(F)c(F)c(Nc2ccc(I)cc2F)c1NS(=O)(=O)C1(C[C@H](O)CO)CC1`, the Potency was 25.8 µM (active) and 20.9 µM (active).

Turning to `COc1cccc2cc(-c3nc(C4CCC(C(=O)O)CC4)n4ncnc(N)c34)[nH]c12` (stereo not given), the Potency was 4.68 µM (active) and 820 nM (active).

With `C#Cc1cccc(Nc2ncnc3cc(OCCOC)c(OCCOC)cc23)c1`, the Potency is 9.44 µM (active).

On to `COc1ccccc1-c1cccc(-c2c(O)c3cc(C#N)c(Cl)cc3[nH]c2=O)c1`, for which the Potency result is “inactive”.

In the case of `Cc1[nH]c(=O)c(C#N)cc1-c1ccncc1`, the Potency entry was “inactive”.

Take `O=C(Nc1cccnc1)N1CCC(Cc2cccc(Oc3ccc(C(F)(F)F)cn3)c2)CC1`: the Potency is 5.25 µM (active).

With `CNC(=O)c1ccc(N2C(=S)N(c3ccc(C#N)c(C(F)(F)F)c3)C(=O)C2(C)C)cc1F`, the Potency entry was “inactive”.

`CC(C)(C)NCC(O)c1ccc(O)c(CO)c1` (stereo not given): the Potency result is “inactive”.

In the case of `Cc1c(CCOc2ccc(C(=O)O)cc2)c2cc(Cl)ccc2n1C(c1ccccc1)c1ccccc1`, the Potency result was “inactive”.

For the compound `OCCn1cc(-c2cnc3nnn(Cc4ccc5ncccc5c4)c3n2)cn1`, the Potency entry is “inactive”.

With `O=C(Nc1nc2ccccc2n1CCN1CCOCC1)c1cccc([N+](=O)[O-])c1`, the Potency entry was “inactive”.

With `CN([C@@H](Cc1ccc(OS(=O)(=O)c2cccc3cnccc23)cc1)C(=O)N1CCN(c2ccccc2)CC1)S(=O)(=O)c1cccc2cnccc12`, the activity change, negative = cell killing is 9.55% [at 4.96 µM] (inactive).

Turning to `CC[C@H](Nc1ncnc2nc[nH]c12)c1nc2cccc(F)c2c(=O)n1-c1ccccc1`, the activity change, negative = cell killing is -1.09% [at 9.23 µM] (inactive); the Potency was 231 nM (active) and 1.18 µM (active).

On to `CCCc1nc2c(C)cc(-c3nc4ccccc4n3C)cc2n1Cc1ccc(-c2ccccc2C(=O)O)cc1`, for which the Potency result was “inactive”.

Turning to `COCCNCCCn1c(C(=O)CF)c(-c2ccc(C)cc2)c2c(N)ncnc21`, the Potency was 16.6 µM (active).

Turning to `CCCCNc1cc(C(=O)O)cc(S(N)(=O)=O)c1Oc1ccccc1`, the Potency entry is “inactive”.

Regarding `CCCCCCCc1ccc(CCc2cccc(O)c2C(=O)O)cc1`, the Potency entry was “inactive”.

With `C[C@]12CCC(=O)C=C1CC[C@@H]1[C@@H]2[C@@H](O)C[C@@]2(C)[C@H]1CC[C@]2(O)C(=O)CO`, the Potency was 1.68 µM (active) and 296 nM (active).

With `CN(C)c1ccc(C2Nc3ccc4ccccc4c3C3=C2C(=O)CC(C)(C)C3)cc1Br` (stereo not given), the Potency result is “inactive”.

As for `CC(C[N+](C)(C)C)OC(N)=O` (stereo not given), the Potency result is “inactive”.

For `COc1ccc(-c2c(-c3ccc(O)cc3O)n[nH]c2C)cc1`, the Potency result was “inactive”.

Consider `Nc1ccc(S(=O)(=O)Nc2ccnn2-c2ccccc2)cc1`, for which the Potency result is “inactive”.

With `CCN(c1ccccc1)c1cc(NC)[n+](C)c(C)n1`, the Potency entry is “inactive”.

Turning to `CCc1ccc(CCOc2ccc(CC3SC(=O)NC3=O)cc2)nc1` (stereo not given), the Potency entry was “inactive”.

For the compound `C1COC(NC(C2CC2)C2CC2)=N1`, the Potency entry is “inactive”.

Turning to `COc1cc2c(cc1OC)CN(CCc1ccc(NC(=O)c3cccc4c(=O)c5cccc(OC)c5[nH]c34)cc1)CC2`, the Potency entry was “inactive”.
